Results from the supplement of paper PMC12808144.
Values without a mark were called inactive.

The compounds below were run on Mel-DCC-11-R (assay: cell viability relative to DMSO control (fraction of DMSO control); higher = less cytotoxic, active = 0.8 or less). Conditions: 1 µM; 120 h; vemurafenib co-treatment 0 µM.
Description: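 Same 315-drug TargetMol library at 1 µM in duplicate, 120 h, ATPlite luminescence normalised to DMSO controls, on the vemurafenib-resistant subline Mel-DCC-11-R cultured alone or with 8 µM vemurafenib co-treatment (Mel-DCC-11-R + V).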

| SMILES | cell viability |
| --- | --- |
| CS(=O)(=O)CCNCc1ccc(-c2ccc3ncnc(Nc4ccc(OCc5cccc(F)c5)c(Cl)c4)c3c2)o1.Cc1ccc(S(=O)(=O)O)cc1.Cc1ccc(S(=O)(=O)O)cc1.O [Lapatinib ditosylate monohydrate] | 1.14 |
| CCCCCCCCCCCCCCCC(=O)OC/C=C(C)/C=C/C=C(C)/C=C/C1=C(C)CCCC1(C)C [Retinol palmitate] | 1.02 |
| Cc1cc(Nc2cc(N3CCN(C)CC3)nc(Sc3ccc(NC(=O)C4CC4)cc3)n2)n[nH]1 [Tozasertib] | 1.14 |
| O=NN(CCCl)C(=O)NC1CCCCC1 [Lomustine] | 0.985 |
| O=c1[nH]c(=O)n([C@H]2C[C@H](O)[C@@H](CO)O2)cc1F [Floxuridine] | 1.24 |
| C/C=C1/NC(=O)[C@H]2CSSCC/C=C/[C@H](CC(=O)N[C@H](C(C)C)C(=O)N2)OC(=O)[C@H](C(C)C)NC1=O [Romidepsin] | 0.0525 (active) |
| CC(C)C[C@H](NC(=O)[C@H](CCc1ccccc1)NC(=O)CN1CCOCC1)C(=O)N[C@@H](Cc1ccccc1)C(=O)N[C@@H](CC(C)C)C(=O)[C@@]1(C)CO1 [Carfilzomib] | 0.0186 (active) |
| CC(COc1ccccc1)N(CCCl)Cc1ccccc1.Cl (stereo not given) [Phenoxybenzamine hydrochloride] | 1 |
| CNC(=O)c1cc(Oc2ccc(NC(=O)Nc3ccc(Cl)c(C(F)(F)F)c3)c(F)c2)ccn1 [Regorafenib] | 0.909 |
| CCCCCOC(=O)Nc1nc(=O)n([C@@H]2O[C@H](C)[C@@H](O)[C@H]2O)cc1F [Capecitabine] | 1.04 |
| Cn1nnc2c(C(N)=O)ncn2c1=O [Temozolomide] | 0.884 |
| C[C@@H](Oc1cc(-c2cnn(C3CCNCC3)c2)cnc1N)c1c(Cl)ccc(F)c1Cl [Crizotinib] | 1.16 |
| NC(=O)c1ncn([C@@H]2O[C@H](CO)[C@@H](O)[C@H]2O)c1N [AICAR (Acadesine)] | 1.12 |
| CCC1(O)C(=O)OCc2c1cc1n(c2=O)Cc2cc3cc(O)ccc3nc2-1 (stereo not given) [Hydroxy Camptothecine] | 0.422 (active) |
| CCc1ccc(CCOc2ccc(CC3SC(=O)NC3=O)cc2)nc1.Cl (stereo not given) [Pioglitazone hydrochloride] | 0.921 |
| N#Cc1ccc(C(c2ccc(C#N)cc2)n2cncn2)cc1 [Letrozole] | 1.08 |
| COC(=O)c1cc(OC)c2c(c1-c1c(CO)cc(OC)c3c1OCO3)OCO2 [Bicyclol] | 0.998 |
| C=C1CC[C@@H]2[C@](C)(CO)[C@H](O)CC[C@@]2(C)[C@@H]1C/C=C1/C(=O)OC[C@H]1O [Andrographolide] | 0.887 |
| CS(=O)(=O)CCNCc1ccc(-c2ccc3ncnc(Nc4ccc(OCc5cccc(F)c5)c(Cl)c4)c3c2)o1 [Lapatinib] | 1.12 |
| CNC(=O)c1ccc(N2C(=S)N(c3cnc(C#N)c(C(F)(F)F)c3)C(=O)C23CCC3)cc1F [Apalutamide] | 0.958 |

Same assay, conditions: 1 µM; 120 h; vemurafenib co-treatment 8 µM

| SMILES | cell viability |
| --- | --- |
| CS(=O)(=O)CCNCc1ccc(-c2ccc3ncnc(Nc4ccc(OCc5cccc(F)c5)c(Cl)c4)c3c2)o1.Cc1ccc(S(=O)(=O)O)cc1.Cc1ccc(S(=O)(=O)O)cc1.O [Lapatinib ditosylate monohydrate] | 0.823 |
| CCCCCCCCCCCCCCCC(=O)OC/C=C(C)/C=C/C=C(C)/C=C/C1=C(C)CCCC1(C)C [Retinol palmitate] | 0.978 |
| Cc1cc(Nc2cc(N3CCN(C)CC3)nc(Sc3ccc(NC(=O)C4CC4)cc3)n2)n[nH]1 [Tozasertib] | 0.752 (active) |
| O=NN(CCCl)C(=O)NC1CCCCC1 [Lomustine] | 1.11 |
| O=c1[nH]c(=O)n([C@H]2C[C@H](O)[C@@H](CO)O2)cc1F [Floxuridine] | 1.07 |
| C/C=C1/NC(=O)[C@H]2CSSCC/C=C/[C@H](CC(=O)N[C@H](C(C)C)C(=O)N2)OC(=O)[C@H](C(C)C)NC1=O [Romidepsin] | 0.0432 (active) |
| CC(C)C[C@H](NC(=O)[C@H](CCc1ccccc1)NC(=O)CN1CCOCC1)C(=O)N[C@@H](Cc1ccccc1)C(=O)N[C@@H](CC(C)C)C(=O)[C@@]1(C)CO1 [Carfilzomib] | 0.018 (active) |
| CC(COc1ccccc1)N(CCCl)Cc1ccccc1.Cl (stereo not given) [Phenoxybenzamine hydrochloride] | 1.15 |
| CNC(=O)c1cc(Oc2ccc(NC(=O)Nc3ccc(Cl)c(C(F)(F)F)c3)c(F)c2)ccn1 [Regorafenib] | 0.82 |
| CCCCCOC(=O)Nc1nc(=O)n([C@@H]2O[C@H](C)[C@@H](O)[C@H]2O)cc1F [Capecitabine] | 1.11 |
| Cn1nnc2c(C(N)=O)ncn2c1=O [Temozolomide] | 0.874 |
| C[C@@H](Oc1cc(-c2cnn(C3CCNCC3)c2)cnc1N)c1c(Cl)ccc(F)c1Cl [Crizotinib] | 0.825 |
| NC(=O)c1ncn([C@@H]2O[C@H](CO)[C@@H](O)[C@H]2O)c1N [AICAR (Acadesine)] | 1.21 |
| CCC1(O)C(=O)OCc2c1cc1n(c2=O)Cc2cc3cc(O)ccc3nc2-1 (stereo not given) [Hydroxy Camptothecine] | 0.224 (active) |
| CCc1ccc(CCOc2ccc(CC3SC(=O)NC3=O)cc2)nc1.Cl (stereo not given) [Pioglitazone hydrochloride] | 1.18 |
| N#Cc1ccc(C(c2ccc(C#N)cc2)n2cncn2)cc1 [Letrozole] | 1.06 |
| COC(=O)c1cc(OC)c2c(c1-c1c(CO)cc(OC)c3c1OCO3)OCO2 [Bicyclol] | 1.1 |
| C=C1CC[C@@H]2[C@](C)(CO)[C@H](O)CC[C@@]2(C)[C@@H]1C/C=C1/C(=O)OC[C@H]1O [Andrographolide] | 1.02 |
| CS(=O)(=O)CCNCc1ccc(-c2ccc3ncnc(Nc4ccc(OCc5cccc(F)c5)c(Cl)c4)c3c2)o1 [Lapatinib] | 0.841 |
| CNC(=O)c1ccc(N2C(=S)N(c3cnc(C#N)c(C(F)(F)F)c3)C(=O)C23CCC3)cc1F [Apalutamide] | 1.1 |
